Target: HIST2H3A
Test: pooled miR-30 sensor sort-seq; sequence = guide strand
Settings: shRNA
Also: reference of the scale not given here.

Sequence	sensor-assay potency score (higher = more potent)
TCTCGCGTACCAGCCGCTGGAA	-1.89
TTCGTGTCTTCGAACAGCCCCA	-0.563
TGGCGCACAGGTTCGTGTCTTC	-0.891
TTGCCGCCGGTCGACTTGCGAG	-1.63
AAGTCCTGCGCGATCTCGCGTA	-1.16
TTGGGCATAATGGTCACGCGCT	-0.549
TTAAAGTCCTGCGCGATCTCGC	-0.191
TGGATGGCGCACAGGTTCGTGT	-1.93
TTGCGGATCAGCAGCTCCGTGG	-1.49
TGGACTTCTGGTAGCGCCGGAT	-1.34

Target: HKR1
Test: as above
Settings: shRNA

Sequence	sensor-assay potency score (higher = more potent)
TTAAGGTTTGACTTCAGGCTAA	0.0194
TTGATGAGGACTGACATACTGC	-0.174
TTGACTTCCACGTAAAGCCTCG	-0.345
TTTGGTATCTAGCAATGGCTGA	-0.389
ATAAACTTGAAAACAGCTGAGA	-0.36
TACTTTGTCTGTTTCCTCTAGA	0.778
TTTGACTCCTTGATAAAGCCTG	-0.108
TTGATTTCTCCAAATCCTGAGA	-0.892
TTAACTTAGCACAAAAGCCTTG	-0.326
TTGACTCCTTGATAAAGCCTGG	-0.606
TACCAGTACAGTCTCATGCATA	-0.938
TAACTTAGCACAAAAGCCTTGC	0.138

Target: HLA-DMA
Test: as above
Settings: shRNA

Sequence	sensor-assay potency score (higher = more potent)
TCAGCGTGAACACTTCAGCGAT	-1.13
TTCGTGAGTCACAATGCAGGAG	0.512
ATTTCGTGAGTCACAATGCAGG	-1.4
TTACTGACAAAACAGACCAAAG	-1.69
TTGGAGTAGGAGCTTCAGGGAC	-1.01
TTCACTGTCAGCATGGGTGGGA	0.0511
TGTGTAGCGGTCAATTTCGTGA	-0.684
TAGATGATGAGAACAATGCCCA	-0.0715
TTGCTGGATCATCCACTCGCAG	-1.31
TCGTGAGTCACAATGCAGGAGA	-0.908
TGCTGGATCATCCACTCGCAGA	-1.77

Target: HLA-DRA
Test: as above
Settings: shRNA

Sequence	sensor-assay potency score (higher = more potent)
TAAACAATAAGTACACAAGAGA	-0.861
TTGGTGATCGGAGTATAGTTGG	-0.222
TACCTCTGGAGGTACATTGGTG	-0.943
AGACTGTCTCTGACACTCCTGT	-1.07
TCAAACATAAACTCGCCTGATT	-0.205
TTCGTGAGCACAGTTACCTCTG	0.227
TTCTGCTGCATTGCTTTTGCGC	-0.581
